High-throughput results: PubChem BioAssay, several laboratories
This is a sample that favours compounds with a hit; in the whole collection about 2.8% have one here.
Wnt act – Wnt/beta-catenin pathway activation; Wnt/beta-catenin reporter cell assay, activator, plate reader; activation, % at 9.35 µM; 300,000 tested, 1.2% active; AID 743398; in the data active = activation above about 30%, passing the limit was not always enough; inconclusive = no clear call, values can overlap the other calls;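 note: 0% = neutral control wells and 100% = positive control wells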
FXN GAA850 act – increases GAA850 frataxin promoter reporter activity | 360,000 tested, 0.56% active | HEK293 lucGAA850 FXN promoter luciferase reporter, 24 h; percent of 10 µM SAHA response | activation, % at 6 µM;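 active = activation above the average of all compounds screened plus 3 SD, cutoff fixed separately per campaign, cut at about 7.5% in these data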;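 note: 0% = DMSO wells and 100% = 10 µM SAHA wells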
MITF TRPM1 HTS – activators of MITF-driven TRPM1 promoter activity in SK-MEL-5 cells; SK-MEL-5 TRPM1-promoter luciferase, 24 h; % of positive control, neutral wells = 0; activation, % at 12.5 µM; 300,000 tested, 0.75% active; AID 588334;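 active = mean activation of at least 80% with every replicate also reaching 80%; inconclusive = mean reaches 80% but some replicate falls short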;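 note: 0% = neutral control wells and 100% = parthenolide positive control wells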
esBAF inh – SWI/SNF esBAF complex inhibition; mouse ES cells, Bmi1-luciferase knock-in reporter, 24 h; 100% = twice the neutral-well signal; reporter increase, % at 12.5 µM; 350,000 tested, 2% active; AID 602393; in the data active = activation above about 40%; inconclusive = no clear call, values can overlap the other calls;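 note: 0% = median of the plate's neutral control wells and 100% = double that signal; a rise in the Bmi1 reporter signal indicates esBAF inhibition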
* marks the source's active call; other numbers are inactive results; ? = inconclusive; · = no result shown.

SMILES	Wnt act	FXN GAA850 act	MITF TRPM1 HTS	esBAF inh
CO[C@@H]1CN(C)C(=O)c2cc(NS(=O)(=O)c3ccc(Cl)cc3)ccc2OC[C@@H](C)N(C)C[C@@H]1C	·	·	·	2.2
CCC(=O)Nc1sc2c(c1C#N)CCCCC2	·	-2.5	49.1	34.9
CC(C)CC(=O)Nc1ccc2nn(-c3ccccc3)nc2c1	?	2.3	99.5*	·
COc1ccc(-c2cc(C(=O)O)no2)cc1	0.7	0.2	3.4	·
CCCNC(=O)N1[C@@H]2CN(C(=O)NC(C)C)c3ccccc3[C@@H]2[C@@H]1CO	·	·	·	-0.4
COCOCCn1cc(CN2CCS(=O)(=O)N(Cc3ccc(-c4ccc(Cl)cc4)cc3)C(CC(C)C)C2=O)nn1 (configuration not stated)	-4.6	-1.2	·	5.4
Cc1ccc(C)c(-c2csc(-c3cccnc3)n2)c1	4.1	-0.3	3.1	6.3
N/C(=N\OC(=O)c1ccco1)c1ccccc1	35.6*	3.9	94.8*	?
COc1ccc(/C=C/C(=O)O/N=C(\N)c2ccccn2)cc1OC	1.2	4.5	80.9*	?
Cc1nc(C)c(-c2csc(Nc3ccc(F)cc3)n2)s1	33.7*	6.1	36.4	·
N#CCC(=O)Nc1ccc(C(=O)OCC(=O)c2ccc3c(c2)OCO3)cc1	39.1*	2.8	69.4	46.6*
O=C(Nc1ccc(Br)c(Cl)c1)c1ccco1	·	5.2	60.8	51.7*
CC(C)C#Cc1ccc2c(c1)O[C@H](CN(C)C(=O)c1cnccn1)[C@H](C)CN([C@H](C)CO)S2(=O)=O	·	·	·	4.7
CCS(=O)(=O)Nc1ccc2c(c1)C(=O)N(C)[C@H]1CC[C@H](CC(=O)NCCOC)O[C@H]1CO2	·	·	·	6.0
CN(C)CC(O)c1ccc(C=Cc2ccc(Cl)cc2)cc1 (configuration not stated)	?	2.9	-77.6	49.0*
O=C(C[C@@H]1C[C@@H]2c3cc(NC(=O)c4cccnc4)ccc3O[C@@H]2[C@H](CO)O1)NC1CCCCC1	·	·	·	-8.2
CCOC(=O)c1ccc(CNC(=O)c2cc(COc3ccccc3SC)on2)o1	29.7	4.0	103.2*	54.3*
CC(C)(C)c1[nH]nc2c1C(C1C=CCCC1)C(C#N)=C(N)O2 (configuration not stated)	·	1.1	·	3.0
Cc1ccc(NC(=O)C(=O)NCCCN2CCCC2=O)cc1	42.7*	6.1	55.9	·
N/C(=N\OC(=O)c1cc(Br)ccc1Cl)c1cccnc1	-0.4	1.4	15.8	·
O=[N+]([O-])c1ccc(Nc2ccc3ccccc3c2)nc1	-0.4	7.3	79.5	95.6*
Cc1noc(C)c1S(=O)(=O)Nc1ccc2c(c1)C(=O)N([C@@H](C)CO)C[C@@H](C)[C@@H](CN(C)S(C)(=O)=O)O2	·	·	·	4.5
Cc1cc(C)n(-c2ccc(C(=O)Nc3ccc4c(c3)OCCO4)cc2)n1	·	-0.1	69.7	55.8*
Cc1ccc(Nc2ncc3c(n2)CC(C)CC3=O)c(C)c1 (configuration not stated)	52.0*	1.6	·	·
O=C(NC(=S)Nc1cnc2ccccc2c1)c1ccccc1	52.5*	4.8	55.0	·
SMILES	Wnt act	FXN GAA850 act	MITF TRPM1 HTS	esBAF inh
COc1ccc(NC(=O)c2cc3ccccc3oc2=O)c(OC)c1	26.8	4.4	·	47.4*
CSc1nsc(SCC(=O)Nc2ccc(OC(C)=O)cc2)n1	40.7*	5.2	89.5*	·
N/C(=N\OC(=O)c1ccc2ccccc2c1)c1ccncc1	33.9*	2.4	?	·
COc1cc2ccccc2cc1C(=O)NC1CCC(C)CC1 (configuration not stated)	38.1*	2.6	118.1*	56.7*
O=C(CNC(=O)c1cccs1)c1ccc(Cl)cc1	5.3	4.2	130.1*	39.4
COCC#Cc1cnc2c(c1)C(=O)N([C@H](C)CO)C[C@H](C)[C@@H](CN(C)C)O2	·	·	·	-0.9
C(=C\c1nc(-c2ccncc2)no1)/c1ccccc1	40.3*	3.0	70.2	20.3
c1csc(-c2nc3c4ccccc4c4ccccc4c3[nH]2)c1	-2.0	0.3	·	-5.0
Cc1cc(C(=O)CN2C(=O)NC3(CCCCCC3)C2=O)c(C)n1C	29.0	4.0	24.6	44.0*
C[C@@H]1CCCCO[C@@H](CN(C)Cc2ccc(C(=O)O)cc2)[C@@H](C)CN([C@@H](C)CO)C(=O)c2cc(NC(=O)Nc3ccc4c(c3)OCO4)ccc2O1	·	·	·	22.9
O=C(CNc1ccccc1)Nc1ccc(F)cc1	·	4.9	74.0	51.7*
COCC(=O)Nc1ccc2c(c1)C(=O)N(C)C[C@H](OC)[C@@H](C)CN(CC1CCCCC1)[C@H](C)CO2	·	·	·	2.5
O=C(Nc1ccc(N2CCOCC2)cc1)c1ccc(Br)o1	22.6	0.4	·	-70.0
COc1ccc(OC)c(-c2cc(C(=O)NC3CCCC3)c3ccccc3n2)c1	2.1	0.4	0.6	-11.6
O=C(Oc1ccc(-c2cnc3ccccc3n2)cc1)c1cccc([N+](=O)[O-])c1	·	-1.6	55.3	·
CCNC(=O)C[C@H]1CC[C@H]2[C@H](COc3ccc(NC(=O)c4cccs4)cc3C(=O)N2C)O1	·	·	·	-1.4
COC(=O)c1ccc(CSc2nnc(NC(=O)C3CC(=O)N(Cc4ccc(C)cc4)C3)s2)cc1 (configuration not stated)	-2.5	0.7	-18.7	-4.3
N/C(=N\OC(=O)CSc1ccccc1)c1ccc([N+](=O)[O-])cc1	39.0*	4.3	24.8	·
COc1ccccc1N1CCN(C(=O)Nc2cccc(Cl)c2)CC1	-1.7	2.4	26.6	13.3
Cc1cc(Cl)ccc1OCC(=O)NCc1ccncc1	·	2.6	18.4	61.6*
CC(=O)c1cc(F)ccc1OCC(=O)Nc1ccc2c(c1)OCO2	52.8*	3.8	?	7.3
COCCN(CCOC)C(=O)c1cc2sc3ccccc3c2s1	-5.0	2.3	32.5	18.2
C[C@@H]1CCCCO[C@H](CN(C)C(=O)Nc2ccc(F)cc2)[C@H](C)CN([C@H](C)CO)C(=O)c2cc(NC(=O)c3ccccc3)ccc2O1	·	·	·	3.2
Cc1noc(C)c1S(=O)(=O)Nc1ccc2c(c1)C(=O)N([C@H](C)CO)C[C@@H](C)[C@H](CN(C)S(=O)(=O)c1ccc(Cl)cc1)OCCCC[C@@H](C)O2	·	·	·	-5.7
C[C@H]1CN([C@@H](C)CO)C(=O)Cc2cc(NC(=O)c3ccncc3)ccc2O[C@@H]1CN(C)C(=O)Nc1ccc2c(c1)OCO2	·	·	·	1.9
SMILES	Wnt act	FXN GAA850 act	MITF TRPM1 HTS	esBAF inh
COc1ccc(CN(C)C[C@H]2OCCCC[C@@H](C)Oc3ccc(NC(=O)Nc4ccccc4)cc3C(=O)N([C@@H](C)CO)C[C@@H]2C)cc1	·	·	·	3.5
COc1cccc(C(=O)Nc2nnc(-c3ccccc3)s2)c1OC	45.3*	3.8	56.2	36.0
COc1ccc(CCNC(=O)c2coc3ccccc3c2=O)cc1OC	-0.1	-1.2	2.5	-6.1
COC(=O)[C@@H]1[C@@H](CO)[C@@H]2Cn3c(ccc(-c4ccccc4OC)c3=O)[C@@H]2N1CC1CCOCC1	·	·	·	8.9
CCCCOc1ccc(-c2nnn(CCC(=O)N3CCOCC3)n2)cc1	11.4	1.6	59.8	62.7*
Cc1nn(-c2ccc(C(=O)O)cc2)c(N)c1-c1ccccc1	20.4	5.2	58.7	61.2*
Cc1ccc(-n2c(COc3ccccc3)nnc2SCC(=O)O)cc1	62.1*	-0.1	·	-0.8
O=C(NCCc1ccccc1)c1ccc(Cl)c(S(=O)(=O)N2CCCC2)c1	·	4.6	40.1	58.6*
C[C@@H]1CN([C@@H](C)CO)C(=O)c2cccc(NC(=O)Nc3ccccc3)c2O[C@H]1CN(C)C(=O)Nc1ccc2c(c1)OCO2	·	·	·	61.3*
O=C(CSc1nnc2ccccn12)N1CCc2ccccc2C1	·	-0.4	35.2	52.1*
Cc1cccc2c1-c1sc(C(=O)Nc3nccs3)cc1CO2	26.9	-1.2	58.1	47.3*
